The structures appear in SMILES notation. In all, about 50,000 compounds went through this assay and about 800 (1.6%) showed an effect of 50% or more. The full list was thinned out, with strong results kept by preference.

Sequence of Bcl-2-like protein 10 (Homo sapiens) (Q9HD36 whole entry, looked up): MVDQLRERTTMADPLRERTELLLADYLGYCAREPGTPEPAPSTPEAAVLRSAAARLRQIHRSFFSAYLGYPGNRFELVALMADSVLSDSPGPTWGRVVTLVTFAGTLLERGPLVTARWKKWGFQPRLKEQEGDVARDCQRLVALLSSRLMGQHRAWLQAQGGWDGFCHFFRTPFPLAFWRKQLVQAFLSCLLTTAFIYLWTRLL

The assay has as its target Bcl-2-like protein 10 (Homo sapiens) (UniProt Q9HD36). The assay can be described thus: Phenotype converters, Bcl-B/TR3 peptide binding displacement, primary biochemical FP (AID 1240).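 Note: 0% = Bcl-B with tracer peptide and DMSO and 100% = tracer peptide lacking Bcl-B.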 Conditions: GST-Bcl-B / FITC-TR3 peptide fluorescence polarization; stronger effect = higher value; compound at 3.75 mg/L. On the technique in general: Fluorescence polarisation rises when a labelled molecule tumbles more slowly, as on binding a larger partner.
Regarding `COC(=O)c1ccc(N2C(=O)c3cccc([N+](=O)[O-])c3C2=O)cc1`, the displacement amounted to -0.7%.

As to `COc1cc2ccccc2cc1C(=O)Nc1cccc(-c2nc3cc(C)cc(C)c3o2)c1C`, the displacement was found to be 26.5%. Under `Oc1c(Cl)cc(Cl)cc1C=Nc1cccc(C(F)(F)F)c1` stands 2.4%; under `COc1ccc(/C=C2\SC(=S)N(CCCC(=O)Nc3ncc(Cc4cccc([N+](=O)[O-])c4)s3)C2=O)cc1OC`, 59%. Under `O=C(O)CCCCCN1C(=O)C(=O)/C(=C(/O)c2ccccc2)C1c1cccc(F)c1` (stereo not given) stands -11.9%. In the case of `COC(=O)c1ccccc1NC(=O)CSc1nc2ccc(N3C(=O)c4ccccc4C3=O)cc2s1`, the displacement is 3.2%. Under `O=c1/c(=C/c2cccc(Br)c2)sc2nc3ccccc3n12` stands 14.5%. With `COc1ccc(/C=c2\sc3n(c2=O)C(c2ccc(OC)cc2)C(C(=O)OC(C)C)=C(C)N=3)cc1` (stereo not given) the figure was 10%; with `CCCOc1cccc(C(=O)Nc2ccc(F)c([N+](=O)[O-])c2)c1`, 13.4%; with `CCN(CC)CCC(=O)c1ccc2c(c1)OCO2`, -5.3%. With `C=CCN1C(=O)/C(=C\c2ccc(-c3ccc(C(=O)OCC)cc3)o2)SC1=S` the figure was 90.3%; with `COc1ccc(C(=O)Nc2ccc(Br)cn2)cc1OC`, 5.1%. With `O=C(Nc1cccc(NC(=O)c2ccc(Cl)cc2Cl)c1)c1ccc(-c2ccc([N+](=O)[O-])cc2)o1`, the displacement turned out to be 106%. With `COc1ccc(/C=C/C(=O)c2cccc([N+](=O)[O-])c2)cc1` the figure was 14.9%; with `COc1ccc(/C=C2\SC(=NCc3ccccc3)N(Cc3ccccc3)C2=O)cc1C(=O)O`, 78%. Under `COc1ccc(/C=C2\N=C(c3ccccc3F)OC2=O)c(OC)c1` stands 72.1%; under `O=C(Nc1ccc([N+](=O)[O-])cn1)c1cc(-c2ccc(Cl)c(Cl)c2)nc2ccccc12`, 52.4%.

On to `CCOc1ccc(/C=c2\sc3nc4ccccc4n3c2=O)cc1Cl`, for which the displacement stood at 19.1%. Under `Cn1c(-n2c(CCCN3C(=O)c4ccccc4C3=O)nc3ccccc3c2=O)nc2ccccc21` stands 35.4%; under `Cc1cc(C)nc(NS(=O)(=O)c2ccc(N/C=C\C(=O)c3ccc4ccccc4c3)cc2)n1`, 14.7%. As to `COCCNC(=O)Cc1ccc(Br)cc1`, the displacement worked out at 13.1%.

Consider `CC1(C)CC(=O)C2=C(C1)c1c(ccc3ccccc13)NC2c1cccs1` (stereo not given), for which the displacement was determined as 7.2%. Under `COc1ccc(/C=C2/C=C(c3ccc(OC)c(OC)c3)OC2=O)cc1OC` stands 189%; under `COc1ccc(Cl)cc1NC(=O)C1=C(C)NC(=O)NC1c1cccc2ccccc12` (stereo not given), 15.4%; under `Cc1cc([N+](=O)[O-])ccc1-c1ccc(C(=O)Nc2ccc3oc(-c4ccccc4)nc3c2)o1`, 116%. Take `COc1cc2c(cc1NS(=O)(=O)c1ccc([N+](=O)[O-])cc1)oc1ccccc12`: the displacement was -2.9%. As for `COc1cc2c(C)nc3c(c(C)nn3C)c2cc1OC`, the displacement was -1.5%. With `Brc1ccc2nc(N3CCNCC3)nc(-c3ccccc3)c2c1` the figure was -8.1%; with `COCCN1C(=O)/C(=C\c2ccc3c(c2)OCO3)C(C(=O)OC)=C1C`, -8%. With `COc1cc(CN2CCN(Cc3ccccn3)CC2)cc(OC)c1OC` the figure was -5.1%; with `CCN1C(=O)/C(=C\c2cccc(OCc3cccc4ccccc34)c2)SC1=S`, 4.6%; with `CCOc1cc(/C=N/n2cnnc2)ccc1OCCOc1ccc(Br)cc1`, 19.3%. With `Fc1ccc(-c2noc(-c3ccc(Cl)cc3)n2)cc1` the figure was -6.4%; with `Cc1ccc([N+](=O)[O-])cc1NC(=O)CC1Sc2ccccc2NC1=O` (stereo not given), 3.4%.

On to `CC1=Nc2ccccc2/C1=C\c1sc(=S)n(-c2cccc(F)c2)c1O`, for which the displacement is -1.7%. Under `CCOC(=O)C1=C(C)N=c2s/c(=C/c3ccc(I)o3)c(=O)n2C1c1ccccc1OC` (stereo not given) stands 14.5%. With `COC(=O)c1cc(Nc2nc3ccccc3nc2NS(=O)(=O)c2ccccc2)ccc1Cl` the figure was 158%; with `CCOC(=O)C1=C(c2ccccc2)N=c2s/c(=C\c3ccc(O)c(OC)c3)c(=O)n2C1c1ccc(OC)cc1` (stereo not given), 104%. Under `COC(C)(C)c1cc(-c2cccc3ccccc23)nc(N)n1` stands 0%. As to `CCOc1ccccc1/C=C1/SC(NC(C)=O)=NC1=O`, the displacement was determined as 12.9%. With `Cc1cc(OCC(O)CNC(C)C)cc(C)c1Cl` (stereo not given) the figure was 3.1%; with `COC(=O)c1cc(-c2ccc(OC)cc2)nc2ccc(Br)cc12`, -4.1%; with `O=C(c1ccccc1)N1CCCC2CCCCC21` (stereo not given), 1.6%. Under `CCOc1ccc(C(=O)Nc2ccc3oc(-c4ccccc4Br)nc3c2)cc1` stands 14%; under `CCC1=NN2C(=N)/C(=C/c3ccc(OC)c(OC)c3)C(=O)N=C2S1`, -1.4%.

In the case of `O=C(N=Nc1c(O)[nH]c2ccc([N+](=O)[O-])cc12)c1ccc2c(c1)OCO2`, the displacement was 75.1%. Under `Cc1oc2cc(OCC(=O)OCc3ccccc3)ccc2c(=O)c1-c1nc2ccccc2s1` stands 11.3%. Under `O=C(Cc1ccc([N+](=O)[O-])cc1)NCc1ccccn1` stands 14.1%; under `CNC(=O)c1cc2cc(OC)ccc2n1CCN(C)C`, -11.4%. Under `O=C(O)CN1C(=O)/C(=C\c2ccc(-c3ccccc3Cl)o2)SC1=S` stands -121%; under `CCOc1cc(/C=C2/SC(=S)N(C)C2=O)ccc1OC(=O)c1ccc(C)cc1`, 62.3%. As to `CCCCOc1ccccc1NC(=O)C(c1ccccc1)c1ccccc1`, the displacement was -16.9%. With `CCc1ccc(NC(=O)c2cncc(Br)c2)cc1` the figure was 15%. Under `O=C1C(=O)N(c2nncs2)C(c2ccc(F)cc2)/C1=C(\O)c1ccccc1` (stereo not given) stands 13.6%; under `COc1cccc2c1NC(c1ccc(Cl)cc1)C1CC=CC21` (stereo not given), 9.1%; under `COc1ccc2c(c1)cc(C(=O)NN)n2C`, 67.4%. With `CCOc1ccccc1NC(=O)CN1C(=O)/C(=C\c2cc(OC)c(OC)c(OC)c2)SC1=S` the figure was 36.8%. Turning to `O=c1[nH]c(=O)n(-c2ccccc2)c(O)c1C(c1cccnc1)c1c(O)n(-c2ccccc2)c(=O)[nH]c1=O`, the displacement is -5%.

For `O=C1CS/C(=N/N=C/c2ccc(-c3ccc([N+](=O)[O-])cc3)o2)N1`, the displacement is 41.1%. Under `COc1cccc(C(=O)Nc2ccc(I)cc2Cl)c1` stands 8.2%; under `CCCCOc1ccc2c3c(cccc13)C(=O)c1ccccc1-2`, 176%; under `Nc1n[nH]c(N)c1N=Nc1cccc(C(F)(F)F)c1`, -2.4%.

Turning to `O=C(c1ccc(N2CCN(C(=O)c3ccccc3F)CC2)cc1)c1cccc(F)c1`, the displacement was -53.4%. With `O=C(Nc1ccc(Br)cc1)C1C(c2ccccc2)=C1c1ccccc1` the figure was -6.7%. With `CCOC(=O)c1c(C)oc2cc(Br)c(OCC(=O)OCc3ccccc3)cc12` the figure was 10.8%. With `COc1ccc(N2C(=O)NC(=O)/C(=C/c3cccn3-c3cccc([N+](=O)[O-])c3)C2=O)cc1` the figure was -4%; with `COc1ccc(-c2cc(C(F)(F)F)n3nc(C(=O)NCCCn4ccnc4)c(Cl)c3n2)cc1`, 105%; with `O=C1/C(=C\Nc2ccccc2O)CCc2ccccc21`, 3.8%. With `C=CCn1c(SCCC)nc2sc3c(c2c1=O)CCc1ccccc1-3`, the displacement is 0.4%. Under `Cc1cc(C)c2oc(-c3cccc(NC(=O)COc4ccccc4[N+](=O)[O-])c3)nc2c1` stands -24.2%. Under `O=C(NCCNc1ccc(Cl)cc1[N+](=O)[O-])c1ccccc1F` stands -0.6%; under `O=c1oc2c(CN3CCOCC3)c(O)ccc2cc1-c1nc2ccccc2[nH]1`, 139%; under `COc1ccc(/C=C2\C(=O)NC(=O)N(c3cccc(Br)c3)C2=O)c(C)c1`, -5.7%.

Turning to `COc1ccc(CC(c2nc3ccccc3[nH]2)C(C)c2nc3ccccc3[nH]2)cc1` (stereo not given), the displacement was found to be 8%. Take `O=c1/c(=C/c2ccccc2OCc2ccccc2F)sc2nc3ccccc3n12`: the displacement is 12.4%.

Consider `COc1cccc(C(=O)N2N=C(c3cccnc3)CC2(O)C(F)(F)F)c1` (stereo not given), for which the displacement was found to be -2.9%. Under `Cc1ccc(-c2csc(/C(C#N)=C/c3sccc3C)n2)c(C)c1` stands 69.3%. As to `COc1cccc(C2C(C(=O)Nc3ccccc3)=C(C)N=c3s/c(=C\c4cccs4)c(=O)n32)c1` (stereo not given), the displacement worked out at 79.1%. Under `CSc1ccc(/C=N/S(=O)(=O)CCc2ccccc2)cc1` stands -7.7%. Under `Cc1oc2c(CN3CCCC3)c(O)ccc2c(=O)c1-c1nc2ccccc2s1` stands 12.7%. With `CCCCOc1cc2oc(=O)c(CC)c(C)c2cc1CC`, the displacement is 0.2%.

Consider `Cc1ccccc1OCCOc1cccc(/C=C2/SC(=S)N(C)C2=O)c1`, for which the displacement is 1.2%. Under `O=C(NC(=S)Nc1ccccc1)c1ccccc1` stands 4.7%; under `COc1cc(C=C2C(=O)NC(=O)NC2=O)ccc1OCc1c(C)no[n+]1[O-]`, -3.9%. With `CNc1ccc2[nH]nc3c2c1C(=O)c1ccccc1-3`, the displacement was 173%. Consider `CCOC(=O)C1=C(O)/C(=C/c2ccc(N(C)C)cc2)SC1=Nc1ccc(OC)cc1`, for which the displacement came out at 3.8%. On to `O=C(c1ccccc1Cl)N1CCN(c2c(Cl)cccc2[N+](=O)[O-])CC1`, for which the displacement was 8.5%. With `Cc1[nH]c2ccccc2c1/C=C/c1nc2ccccc2c(=O)n1C` the figure was 186%; with `O=C(/C=C\c1ccc(-c2cc(Cl)ccc2Cl)o1)c1ccccc1`, 24.9%. For `O=C1/C(=C/c2ccccc2[N+](=O)[O-])SC(=S)N1Cc1ccco1`, the displacement was 16.5%. Under `COc1cc(C=O)ccc1Oc1ccc([N+](=O)[O-])cc1` stands 5%.

With `O=c1oc2ccccc2nc1/C=C(\O)c1cccs1`, the displacement was found to be 61.3%. `Cc1ccc(C=C2C(=O)N(C)C(=O)N(C)C2=O)cc1`: the displacement came out at 79.7%. Under `COc1ccc(NC(=O)CN(c2ccc(Cl)cc2)S(C)(=O)=O)c(OC)c1` stands 10.7%. Under `Cc1ccc(-c2nc(-c3cc4cc([N+](=O)[O-])c(O)cc4oc3=O)cs2)cc1` stands -4.8%; under `Cc1ccccc1OCC(=O)N1N=C(c2ccc(F)cc2)CC1(O)C(F)(F)F` (stereo not given), -4.5%.

`C=CCN1C(=O)/C(=C\C=C\c2ccccc2)SC1=S`: the displacement came out at 6.3%. `O=C(/C=C/c1ccc(-c2ccc(Br)cc2)o1)c1ccc([N+](=O)[O-])cc1`: the displacement is -1.7%. Under `Cc1[nH]c2ccc(Br)cc2c1CC(=O)N/N=C/c1ccc(Cl)c(Cl)c1` stands 5.1%.

As to `O=C(Nc1ccccc1C(=O)Nc1ccccn1)c1ccc([N+](=O)[O-])cc1`, the displacement was found to be 45.1%. With `O=C1NC(=O)N(c2ccc(Cl)cc2)C(=O)/C1=C\c1ccc(-c2ccc([N+](=O)[O-])cc2)o1` the figure was 105%; with `COC(=O)c1ccc(NC(=O)CC(c2ccccc2)c2ccccc2)cc1`, -0.2%; with `COC(=O)c1ccc(NC(=S)NC(=O)/C=C/c2ccc(Br)cc2)cc1`, 13.2%. Under `COc1cccc2cc(-c3nc(-c4ccc(Cl)cc4Cl)cs3)c(=O)oc12` stands -11.5%; under `CN(C)c1ccc(/C=C2\SC(=Nc3ccc(O)cc3)NC2=O)cc1`, 50.9%.

Take `Cc1c(OCc2ccc(C(=O)O)cc2)ccc2c3c(c(=O)oc12)CCC3`: the displacement worked out at 8.3%. With `COc1cc(C(=O)Nc2nc3ccc4ccccc4c3s2)cc(OC)c1OC` the figure was 6.6%; with `COc1ccc(Cl)cc1N=Cc1c(O)[nH]c(=O)[nH]c1=O`, 10.3%. Under `Cc1ccc(-c2nc3cc(Cl)cc(Cl)c3o2)cc1NC(=O)c1ccc2c(c1)OCCO2` stands 6.6%. Under `COc1ccc(C(=O)/C=C/c2ccc(/C=C/C(=O)c3ccc(OC)cc3)cc2)cc1` stands 19.1%; under `C=CCNC(=O)Nc1ccc2nccnc2c1`, 8.7%; under `COc1cc(C=C2C(=O)c3ccccc3C2=O)ccc1OCc1ccc(I)cc1`, -11.5%. As for `Cc1nc2cc(-c3ccc(F)cc3)[nH]n2c(=O)c1C`, the displacement amounted to -7.3%. Under `O=c1oc2cc(O)c([N+](=O)[O-])cc2cc1-c1csc(-c2ccc(Cl)cc2)n1` stands -11.3%; under `Cc1cccc(N2C(=O)/C(=C/c3ccc(N(C)C)cc3)SC2=S)c1`, -5.4%.

The record behind these values is PubChem BioAssay AID1240 (Sanford-Burnham Center for Chemical Genomics, 2008).
